SMILES strings stand for the structures. Inconclusive results are not listed. The source made the active and inactive calls. Rule for the calls: active = hit-call score of the fitted dose curve at least 0.9, where 1 is the maximum; inconclusive = response in the unintended direction; inactive = score below 0.9.

rat Adrenergic Receptor, Alpha 2 (Adra2), Non-selective Binding, Adra2a (gene 25083), sequence (P22909 whole entry, looked up): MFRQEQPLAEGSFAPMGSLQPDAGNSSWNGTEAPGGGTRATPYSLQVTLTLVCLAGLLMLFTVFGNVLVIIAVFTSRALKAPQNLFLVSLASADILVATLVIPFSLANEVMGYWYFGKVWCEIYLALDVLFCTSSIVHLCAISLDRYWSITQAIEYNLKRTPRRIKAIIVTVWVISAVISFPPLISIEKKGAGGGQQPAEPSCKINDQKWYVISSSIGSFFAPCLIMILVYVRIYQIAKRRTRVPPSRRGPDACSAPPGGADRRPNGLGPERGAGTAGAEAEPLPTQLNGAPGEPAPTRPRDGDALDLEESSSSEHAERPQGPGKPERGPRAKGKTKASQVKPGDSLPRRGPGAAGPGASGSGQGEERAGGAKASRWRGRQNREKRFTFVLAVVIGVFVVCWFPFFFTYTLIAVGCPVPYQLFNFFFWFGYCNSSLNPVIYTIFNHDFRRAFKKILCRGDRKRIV

For the first test, the target named is rat Adrenergic Receptor, Alpha 2 (Adra2), Non-selective Binding, Adra2a (gene 25083) (UniProt P22909). In words: NVS_GPCR_rAdra2_NonSelective: NovaScreen (NVS) G Protein-Coupled Receptor Assay for rat Adrenergic Receptor, Alpha 2 (Adra2), Non-selective Binding (AID 2283299). The procedure, abridged:
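Rat cortical membranes, radioligand competitive displacement read by filter-based scintillation counting 1.25 hours after dosing. Primary screen in duplicate at 25 uM; actives followed up in concentration series.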
A word on the AC50: it is the concentration giving half of the maximal activity seen. In the case of `[Cl][Sn]([c]1ccccc1)([c]1ccccc1)[c]1ccccc1`, the AC50 was 9.5 µM (active).
On the same count and under the same terms, with `C[N+](C)(C)Cc1ccccc1` the figure was 31.5 µM (active); with `COc1ccccc1N`, 25 µM (active).
For `CCC(C)(C#N)N=NC(C)(C#N)CC` (configuration not stated), the outcome was inactive.

The target of another test is Sodium channel protein type 1 subunit alpha (Rattus norvegicus) (UniProt P04774). In words: NVS_IC_rNaCh_site2: NovaScreen (NVS) Ion Channel Assay for rat Sodium Channel, Site 2 (NaCh) (AID 2283322).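 Note: hit means loss of radioligand binding signal relative to DMSO so AC50 marks displacement.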 How it is done:
NVS_IC_rNaCh_site2 is a biochemical, single-readout assay that uses extracted gene-proteins from Rat forebrain membranes in a tissue-based cell-free assay. Measurements were taken 1 hour after chemical dosing in a 48-well plate.NVS_IC_rNaCh_site2 is one of one assay component(s) measured or calculated from the NVS_IC_rNaCh_site2 assay. It is designed to make measurements of radioligand binding, a form of binding reporter, as detected with scintillation counting signals by Filter-based radiodetection technology.Data from the assay component NVS_IC_rNaCh_site2 was analyzed into 1 assay endpoint. This assay endpoint, NVS_IC_rNaCh_site2, was analyzed in the positive analysis fitting direction relative to DMSO as the negative control and baseline of activity. Using a type of binding reporter, loss-of-signal activity can be used to understand changes in the binding as they relate to the gene Scn1a. Furthermore, this assay endpoint can be referred to as a primary readout, because the performed assay has only produced 1 assay endpoint. To generalize the intended target to other relatable targets, this assay endpoint is annotated to the ion channel intended target family, where the subfamily is sodium channel.
Binding assays used specific radioligands (tritiated, iodinated) with non-radioactive competitive displacement ligands in agonist or antagonist protocols (as indicated) and various reference compounds and inhibitors to titrate specific binding to receptors and transporters. Most enzyme assays (CYPs, kinases, phosphatases, proteases, HDACs) used recombinant protein and specific substrates (fluorescence mostly, some colorimetric and radioactive) and inhibitors, followed by a biochemical separation of substrate and product. All assays for the biochemical HTS were initially run in duplicate at a single concentration (10 uM for CYP450 assays and 25 uM for all others). […] Each assay was run with positive and negative controls, and concurrent controls on every plate. The follow-up (secondary) screen tested active chemical-pairs in concentration series, as well as a few additional assays not tested in the primary screen, some selected negative inactives, and several cases re-run in the concentration series for confirmatory purposes.
For `Brc1c(Br)c(Br)c(Oc2c(Br)c(Br)c(Br)c(Br)c2Br)c(Br)c1Br`, the compound was classed as inactive.
With `OC(Cc1ccccc1Cl)(Cn1cncn1)C1(Cl)CC1` (configuration not stated), the half-maximal activity concentration (AC50) was 6.73 µM (active).
For `CCOP(=O)(OCC)SCCSCC`, the call was inactive.
As for `NC(=O)CCl`, the AC50 is 42.5 µM (active).
Regarding `CCCCCCCCCCBr`, the call was inactive.
Same read-out and setting: the result for `CCOP(=S)(OCC)SCS(=O)(=O)C(C)(C)C` reads “inactive”; that for `CCCCCCCCCCCCN(C)C`, “inactive”.
Consider `CC(C)(COCC1CO1)COCC1CO1` (configuration not stated), for which the AC50 is 2.05 µM (active).

For the origin of these results see PubChem BioAssay (EPA / NIEHS).
